Measured values taken from publication PMC5540273 (PLoS ONE, 2017).

What was measured:
Settings in all cases: concentration: 1 μM, replicates: in singlicate; n = 1
TNIK = tested on: TNIK
TNK1 = tested on: TNK1
TNK2 = tested on: TNK2
TNNI3K = tested on: TNNI3K
TRKA = tested on: T1, TRKA
T1 construct: gene NTRK1

TRKB = tested on: TRKB
TRKC = tested on: T2, TRKC
T2 construct: gene NTRK3

TRPM6 = tested on: TRPM6
TSSK1B = tested on: TSSK1B
TSSK3 = tested on: TSSK3
TTK = tested on: TTK
TXK = tested on: TXK
[1] = tested on: TYK2(JH1domain-catalytic)
[2] = tested on: TYK2(JH2domain-pseudokinase)
TYRO3 = tested on: TYRO3
ULK1 = tested on: ULK1
ULK2 = tested on: ULK2
ULK3 = tested on: ULK3
VEGFR2 = tested on: T3, VEGFR2
T3 construct: gene KDR

VPS34 = tested on: T4, VPS34
T4 construct: gene PIK3C3
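Also: KINOMEscan kinase panel screen.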

SMILES	%Inh (TNIK)	%Inh (TNK1)	%Inh (TNK2)	%Inh (TNNI3K)	%Inh (TRKA)	%Inh (TRKB)	%Inh (TRKC)	%Inh (TRPM6)	%Inh (TSSK1B)	%Inh (TSSK3)	%Inh (TTK)	%Inh (TXK)	%Inh [1]	%Inh [2]	%Inh (TYRO3)	%Inh (ULK1)	%Inh (ULK2)	%Inh (ULK3)	%Inh (VEGFR2)	%Inh (VPS34)
COC(=O)c1c(-c2ccccc2)c2cc(OC)ccc2c(=O)n1Cc1ccccc1	1%	0%	0%	0%	0%	0%	0%	11%	10%	0%	14%	12%	7%	0%	0%	1%	0%	0%	7%	0%
Cn1ccc2ncnc(Oc3cccc(C(=O)Nc4ccccc4)c3)c21	16%	3%	9%	1%	21%	0%	0%	0%	9%	0%	0%	0%	0%	0%	0%	0%	6%	9%	59%	11%
COc1ccc(Nc2nccc(NCCNC(=O)Nc3ccccc3F)n2)cc1 [GSK1379901]	0%	0%	31%	14%	0%	0%	18%	11%	0%	7%	0%	24%	26%	28%	0%	0%	0%	37%	0%	0%
Cc1ccc(C(=O)Nc2ccc(Nc3ccnc4cc(-c5ccccn5)ccc34)cc2O)cc1.Cl [GW440146]	0%	45%	95.3%	0%	7%	0%	34%	57%	34%	13%	0%	5%	28%	19%	0%	0%	0%	3%	13%	0%
COc1ccc2nc(-c3cccc(C)n3)nc(Nc3ccncc3)c2c1 [GSK204919]	9%	0%	15%	16%	0%	0%	0%	0%	0%	14%	0%	9%	10%	82%	4%	4%	0%	2%	0%	0%
CCn1c(-c2ccccn2)nc2cnccc21 [SB-736398]	0%	7%	9%	0%	0%	59%	52%	0%	5%	12%	0%	10%	21%	45%	0%	8%	0%	0%	0%	4%
Cc1c(Cn2ccn3c(=O)cc(N4CCOCC4)nc23)cccc1C(F)(F)F [GSK2289044]	3%	0%	6%	2%	1%	0%	0%	12%	12%	6%	1%	0%	0%	0%	0%	7%	0%	0%	1%	95.1%
CCCc1ccc(S(=O)(=O)NC2CCN(c3ccnc(Nc4ccc(F)cc4)n3)C2)cc1 (stereo not drawn) [GSK1379715]	0%	0%	26%	13%	0%	0%	28%	0%	100%	15%	0%	73%	26%	30%	0%	16%	0%	4%	0%	0%
COC(=O)c1c(-c2ccccc2)c2cc(C(=O)O)ccc2c(=O)n1Cc1ccccc1	0%	0%	0%	0%	0%	0%	11%	0%	0%	0%	4%	0%	0%	4%	7%	0%	0%	0%	0%	9%
